S1P4 agonist: S1P4 receptor agonists, primary screen, cell-based | Sphingosine 1-phosphate receptor 4 (Homo sapiens), O95977 | activation, % at 4.98 µM | S1P4-expressing cell line, agonist reporter assay | 0.35% of 220,000 active; in the data active = activation above about 11%
Target sequence (O95977 whole entry, looked up): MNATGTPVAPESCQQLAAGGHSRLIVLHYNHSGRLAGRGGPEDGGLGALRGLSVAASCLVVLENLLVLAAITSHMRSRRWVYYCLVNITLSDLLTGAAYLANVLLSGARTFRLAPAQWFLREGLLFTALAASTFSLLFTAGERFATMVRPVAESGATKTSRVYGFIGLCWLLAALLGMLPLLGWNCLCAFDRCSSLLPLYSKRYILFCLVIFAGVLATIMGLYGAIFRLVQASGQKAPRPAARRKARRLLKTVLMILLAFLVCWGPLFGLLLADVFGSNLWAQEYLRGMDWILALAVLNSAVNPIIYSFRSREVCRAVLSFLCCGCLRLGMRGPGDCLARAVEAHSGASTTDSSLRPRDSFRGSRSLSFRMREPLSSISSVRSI
AI-2 QS mod: Vibrio harveyi AI-2 quorum sensing modulators, primary screen, JMH597 strain, luminescence/OD600 ratio | AID 2094, 2009 | Vibrio harveyi JMH597 AI-2 luminescence/OD600 ratio, 9 h; hits give low values; strain lacks LuxN and CqsS sensors; 0 = neutral-control median | 0.4% of 300,000 active | activity change, % at 7.5 µM; in the data active = activity change below about -75%, passing the limit was not always enough; inconclusive = no clear call, values can overlap the other calls;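 note: luminescence divided by OD600 gain over 9 h not by final OD600 alone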
S1P3 antagonist: S1P3 receptor antagonists, primary screen, cell-based; 0.27% of 170,000 active; inhibition, % at 4.98 µM; CHO S1P3 NFAT-BLA reporter, FRET fluorescence, antagonist mode;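 active = inhibition above the plate cutoff, the mean inhibition of test wells on that plate plus 3 SD, cut at about 28% in these data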;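 note: cells challenged with S1P at its EC80 of 0.8 µM; blue over green emission ratio from cleaved BLA substrate after 4 h stimulation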
Target sequence (Q99500 whole entry, looked up): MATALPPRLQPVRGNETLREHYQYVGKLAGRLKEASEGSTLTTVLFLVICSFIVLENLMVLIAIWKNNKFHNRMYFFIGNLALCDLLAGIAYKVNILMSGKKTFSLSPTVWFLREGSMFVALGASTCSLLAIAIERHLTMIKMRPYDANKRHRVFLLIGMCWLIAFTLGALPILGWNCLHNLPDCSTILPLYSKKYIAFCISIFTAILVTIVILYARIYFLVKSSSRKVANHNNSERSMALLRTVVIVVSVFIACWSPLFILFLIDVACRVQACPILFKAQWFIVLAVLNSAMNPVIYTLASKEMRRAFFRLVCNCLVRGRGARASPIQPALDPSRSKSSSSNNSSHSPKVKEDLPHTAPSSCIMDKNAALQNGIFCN
Hsp70 act: Hsp70 transcriptional activators, primary screen, cell-based, HeLa, Hsp70 promoter luciferase, luminescence, 10 µM; HeLa Hsp70 promoter luciferase reporter; scaled: vehicle 0, proteasome-inhibitor control 100%; activation, % at 10 µM; 0.04% of 200,000 active; AID 1203, 2008;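 active = activation above the mean across all tested compounds plus 3 SD, cutoff set per campaign, cut at about 5.5% in these data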
S1P4 antag: S1P4 receptor antagonists, primary screen, cell-based; inhibition, % at 4.98 µM; AID 1510, 2009; S1P4-expressing cells, antagonist mode, reporter read-out; 0.26% of 220,000 active; in the data active = inhibition above about 29%
JMH597 growth: Vibrio harveyi growth inhibition, confirmation, counter-screen for AI-2 quorum sensing project, JMH597 strain, OD600 absorbance. shares compounds with AI-2 QS mod. 9 h; lacks LuxN and CqsS sensors. AID 2726, 2010. growth inhibition, % at 7.5 µM. 1% of 750 active;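 active = every replicate shows growth inhibition above 50%; inconclusive = at least half, but not all, replicates pass that cutoff; inactive = fewer than half of replicates pass it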
BB721 lum counter: luminescence inhibition in constitutive-on V. harveyi, confirmation, counter-screen for LuxS inhibitor project, strain BB721, luminescence readout | shares compounds with AI-2 QS mod | Vibrio harveyi BB721 luminescence, 9 h | inhibition, % at 7.5 µM | 95% of 750 active | AID 2727, 2010;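 active = inhibition above about 80% in every replicate, not just on average, limit read from the data; inconclusive = at least half of replicates past the limit, but not all; inactive = fewer than half of replicates past the limit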
BB721 growth rt: growth inhibition of V. harveyi BB721, confirmation, cytotoxicity control for AI-2 quorum sensing inhibitors, strain BB721, absorbance OD600 | shares compounds with AI-2 QS mod | Vibrio harveyi BB721 growth, 9 h | growth inhibition, % at 7.5 µM | 3% of 750 active | AID 2728, 2010;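 active = every replicate shows growth inhibition above 50%; inconclusive = at least half but not all replicates above 50% inhibition; inactive = under half of replicates above 50% inhibition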
JMH597 AI-2 mod: Vibrio harveyi AI-2 signaling luminescence modulation – JMH597 strain, confirmation | shares compounds with AI-2 QS mod | Vibrio harveyi JMH597 AI-2 quorum sensing luminescence, 9 h; luxN and CqsS knockout, AI-2 only | inhibition, % at 7.5 µM | 97% of 750 active;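 active = every replicate shows more than 75% inhibition of signal versus neutral control wells; inconclusive = half to three quarters of replicates exceed 75% inhibition; inactive = fewer than half of replicates exceed 75% inhibition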
Large screens that a line does not name were inactive (follow-up assays come after a bar, where shown). Hits are enriched below; roughly 0.97% of the tested compounds scored in any of these assays.

CSc1ccc(C2N=C(c3ccccc3)NO2)cc1 (stereo not drawn)	AI-2 QS mod -85 (no result: S1P4 agonist, S1P3 antagonist, Hsp70 act, S1P4 antag) | JMH597 growth inactive | BB721 lum counter 95 | BB721 growth rt inactive | JMH597 AI-2 mod 96
CCOC(=O)c1ccc(NC(=O)CCc2ccc(CC)o2)cc1	none
O=C(CNC(=O)c1ccccc1)N/N=C/c1ccccc1Cl	AI-2 QS mod -90 | JMH597 growth inactive | BB721 lum counter 96 | BB721 growth rt inactive | JMH597 AI-2 mod 97
CCOc1ccc(N2C(=O)CC(SCCN)C2=O)cc1 (stereo not drawn)	none
CC1CCC(NC(=O)COC(=O)c2n[nH]c(=O)c3ccccc23)CC1 (stereo not drawn)	none (no result: S1P4 agonist, S1P3 antagonist, Hsp70 act, S1P4 antag)
O=C1CC(c2cccc(Cl)c2)CC(O)=C1C=NC1CCCC1 (stereo not drawn)	none
CCC(=O)Nc1cccc(C2=NN(c3ccccc3)C(c3ccc(OC)cc3)C2)c1 (stereo not drawn)	none (no result: S1P4 agonist, S1P3 antagonist, Hsp70 act, S1P4 antag)
O=C(COC(=O)c1ccc(O)cc1O)Nc1cc(-c2ccccc2)nn1-c1ccccc1	none (no result: S1P4 agonist, S1P3 antagonist, Hsp70 act, S1P4 antag)
Cc1ccccc1-c1nnc(SCc2ccc(F)cc2)o1	AI-2 QS mod -92 | JMH597 growth inactive | BB721 lum counter 97 | BB721 growth rt inactive | JMH597 AI-2 mod 97
Cc1ccc(NCCC(=O)c2cccs2)cc1	none
O=C(COc1cccc(C(F)(F)F)c1)Nc1cccnc1	none (no result: S1P4 agonist, S1P3 antagonist, Hsp70 act, S1P4 antag)
Brc1ccc(CSc2nnc(-c3cccnc3)o2)cc1	AI-2 QS mod -94 | JMH597 growth inactive | BB721 lum counter 98 | BB721 growth rt inactive | JMH597 AI-2 mod 99
Cc1ccc(C2(C)NC(=O)N(CC(=O)Nc3ccc4c(c3)OCO4)C2=O)cc1 (stereo not drawn)	AI-2 QS mod -94.9 | JMH597 growth inactive | BB721 lum counter 96.6 | BB721 growth rt inactive | JMH597 AI-2 mod 98.4
Cc1ccc(CSc2nnc(-c3cccnc3)o2)cc1	AI-2 QS mod -96 (no result: S1P3 antagonist) | JMH597 growth inactive | BB721 lum counter 99 | BB721 growth rt inactive | JMH597 AI-2 mod 99
O=C(O)c1cccc(CSc2nnc(-c3cccnc3)o2)c1	none (no result: S1P4 agonist, S1P3 antagonist, Hsp70 act, S1P4 antag)
CCOC(=O)CSc1nnc(-c2cccnc2)o1	none (no result: S1P3 antagonist)
CC(C)(C)c1ccc(/C=C/C(=O)N2CCCCC2)cc1	AI-2 QS mod -86 | JMH597 growth inactive | BB721 lum counter 94 | BB721 growth rt inactive | JMH597 AI-2 mod 97
Cc1ccc(C(=O)N/C(=C\c2ccc(Cl)cc2)C(=O)NCC2CCCO2)cc1 (stereo not drawn)	none
COC(=O)c1cc(OC)c(OC)cc1NC(=O)c1ccc(Br)o1	AI-2 QS mod inconclusive | JMH597 growth inactive | BB721 lum counter inactive | BB721 growth rt inactive | JMH597 AI-2 mod inactive
CCCCCCOc1ccc(N2C(=O)CC(SCCN)C2=O)cc1 (stereo not drawn)	AI-2 QS mod -85 (no result: S1P4 agonist, S1P3 antagonist, Hsp70 act, S1P4 antag) | JMH597 growth inactive | BB721 lum counter 88 | BB721 growth rt inactive | JMH597 AI-2 mod 96
CCOc1c([N+](=O)[O-])cc2c(C)c(C(=O)N3CCN(C)CC3)oc2c1OCC	none (no result: S1P4 agonist, S1P3 antagonist, Hsp70 act, S1P4 antag)
O=C(COc1cccc(C(F)(F)F)c1)Nc1ccc2[nH]ncc2c1	AI-2 QS mod -79 (no result: S1P4 agonist, S1P3 antagonist, Hsp70 act, S1P4 antag) | JMH597 growth inactive | BB721 lum counter 87 | BB721 growth rt inactive | JMH597 AI-2 mod 91
Cc1cc(C)c(NC(=O)CN2C(=O)NC3(CCOc4ccccc43)C2=O)c(C)c1 (stereo not drawn)	none (no result: S1P3 antagonist)
CN(C)S(=O)(=O)c1ccc(NC(=O)CN2C(=O)NC3(CCCC3)C2=O)cc1	AI-2 QS mod -79 (no result: S1P4 agonist, S1P3 antagonist, Hsp70 act, S1P4 antag) | JMH597 growth inactive | BB721 lum counter inconclusive | BB721 growth rt inactive | JMH597 AI-2 mod 82
CC1(c2ccc3c(c2)OCO3)NC(=O)N(CC(=O)Nc2ccc(N3CCOCC3)cc2)C1=O (stereo not drawn)	AI-2 QS mod -88 | JMH597 growth inactive | BB721 lum counter 88 | BB721 growth rt inactive | JMH597 AI-2 mod 94
O=C(CNC(=O)c1cccs1)c1ccc(Br)cc1	none (no result: S1P4 agonist, S1P3 antagonist, Hsp70 act, S1P4 antag)
COc1cccc(-n2c(CN3CCN(c4ccccc4)CC3)nc3ccc([N+](=O)[O-])cc3c2=O)c1	none
CC1(C)CC(=O)C=C(NCCN2CCN(C(=S)Nc3ccccc3)CC2)C1	none (no result: Hsp70 act)
CCCc1cc2c(-c3ccccc3)cc(=O)oc2cc1OCc1ccc(C(=O)O)o1	none
N#Cc1ccccc1CSc1nc(N)cc(N)n1	none (no result: S1P4 agonist, S1P3 antagonist, Hsp70 act, S1P4 antag)
Cc1ccccc1OCCC(=O)Nc1ccc(F)c(Cl)c1	AI-2 QS mod -92.7 | JMH597 growth inactive | BB721 lum counter 96.6 | BB721 growth rt inactive | JMH597 AI-2 mod 97.6
Nc1nc(SCC(=O)Nc2ccc(Oc3ccccc3)cc2)n[nH]1	AI-2 QS mod -90 | JMH597 growth inactive | BB721 lum counter 95 | BB721 growth rt inactive | JMH597 AI-2 mod 97
c1ccc(CSc2nnc(-c3cccnc3)o2)cc1	AI-2 QS mod -95 (no result: S1P3 antagonist) | JMH597 growth inactive | BB721 lum counter 99 | BB721 growth rt inactive | JMH597 AI-2 mod 99
CC(COc1ccc(C(C)C)cc1)NC(=O)c1ccc(Br)o1 (stereo not drawn)	AI-2 QS mod -83 (no result: S1P4 agonist, S1P3 antagonist, Hsp70 act, S1P4 antag) | JMH597 growth inactive | BB721 lum counter 88 | BB721 growth rt inactive | JMH597 AI-2 mod 93
O=C(NNc1nc2cc3c(cc2s1)OCO3)c1ccccc1	AI-2 QS mod -91 | JMH597 growth inactive | BB721 lum counter 98 | BB721 growth rt inactive | JMH597 AI-2 mod 98
c1cncc(-c2nnc(SCc3cccc4ccccc34)o2)c1	AI-2 QS mod -96 | JMH597 growth inactive | BB721 lum counter 99 | BB721 growth rt inactive | JMH597 AI-2 mod 99
COc1ccc(/C=C/C(=O)c2ccc(O)cc2)cc1	AI-2 QS mod -93 | JMH597 growth inactive | BB721 lum counter 97 | BB721 growth rt inactive | JMH597 AI-2 mod 97
CCc1ccc(CCC(=O)Nc2ccc(Cl)cc2)o1	AI-2 QS mod -89 (no result: S1P4 agonist, S1P3 antagonist, Hsp70 act, S1P4 antag) | JMH597 growth inactive | BB721 lum counter 96 | BB721 growth rt inactive | JMH597 AI-2 mod 98
Cc1ccc(NC(=O)CCOc2ccccc2C)cc1C	AI-2 QS mod -78.3 (no result: S1P4 agonist, S1P3 antagonist, Hsp70 act, S1P4 antag) | JMH597 growth inactive | BB721 lum counter 91.7 | BB721 growth rt inactive | JMH597 AI-2 mod 93.4
